Legend:
[1] = target: T1, Aspartate--tRNA(Asp/Asn) ligase (Mycobacterium tuberculosis (strain ATCC 25618 / H37Rv)) (UniProt P9WFW3); assay: Assay for Asp RNA synthetase-1 from Mycobacterium tuberculosis; type: functional; parameters: scale not given: direction of the effect not stated beside the values; settings: 30 µM; note: in the data most compounds retested in dose-response had high values
T1 sequence (whole entry): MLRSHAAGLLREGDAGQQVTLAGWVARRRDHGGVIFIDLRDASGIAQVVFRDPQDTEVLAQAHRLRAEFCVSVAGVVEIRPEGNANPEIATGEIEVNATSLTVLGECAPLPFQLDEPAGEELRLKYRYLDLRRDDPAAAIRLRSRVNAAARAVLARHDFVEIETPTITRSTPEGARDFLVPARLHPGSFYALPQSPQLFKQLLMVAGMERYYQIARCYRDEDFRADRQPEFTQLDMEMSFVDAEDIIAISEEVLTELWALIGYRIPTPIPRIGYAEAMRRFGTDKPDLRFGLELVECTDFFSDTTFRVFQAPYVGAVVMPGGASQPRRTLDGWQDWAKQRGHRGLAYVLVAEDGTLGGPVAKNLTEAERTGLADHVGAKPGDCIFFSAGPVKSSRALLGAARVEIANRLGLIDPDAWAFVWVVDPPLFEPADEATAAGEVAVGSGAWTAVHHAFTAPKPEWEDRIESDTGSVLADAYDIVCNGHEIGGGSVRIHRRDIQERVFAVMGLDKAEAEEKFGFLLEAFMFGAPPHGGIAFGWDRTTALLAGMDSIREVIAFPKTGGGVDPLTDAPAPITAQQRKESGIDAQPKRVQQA

[2] = target: Shiga toxin 2 (Escherichia coli O157:H7) (UniProt P09385+P09386); assay: E. coli 0.157:H7 Shiga Toxin SOP - stx2 screening assay; type: functional; parameters: scale not given: direction of the effect not stated beside the values; settings: 30 µM

Compound | Percent Effect [1] [%] | Percent Effect [2] [%]
Cc1nc(CCNC(=O)NC2CCN(c3ncccn3)CC2)cs1 | -2.14 | -10
CC(C)OCCN1CCC(N2CCN(C)C2=O)CC1 | 0.182 | -16.8
COc1ccc(Cc2cccc(C3CCN(C)CC3)n2)cc1 | -1.77 | -4.18
CN(CC(=O)N1CCC(Oc2ccccc2)CC1)c1cnccn1 | 0.175 | -7.36
Cc1nn(C)c(C)c1-c1cncc(C2CCN(S(C)(=O)=O)CC2)n1 | -2.63 | -8.32
COc1ccnc(N2CCN(C(=O)Cc3ccc(C#N)cc3)CC2)n1 | 4.99 | 8.53
CC(C)Oc1cccc(C(=O)C2CCCN(C(=O)c3ccccn3)C2)c1 (stereo not drawn) | -1.79 | 6.16
Cc1[nH]ccc1C(=O)Nc1cccc(CN2CCC(CO)CC2)c1 | -1.71 | -43.9
CCN(CC)c1ccc(NS(=O)(=O)c2cncc(F)c2)cn1 | 1.66 | -27.3
COCCN1CCc2cc(C(=O)N(C)C)c(NC(C)C)nc2CC1 | -1.31 | -20
CN1CCCn2c(nc(CNC(=O)c3ccsc3)cc2=O)C1 | 4.62 | -9.45
NC(=O)NCCC(=O)NCc1cccnc1N1CCc2ccccc2C1 | -1.71 | 6.61
COC(=O)C1CCN(c2cncc(-n3nc(C)cc3C)n2)CC1 | 8.26 | -51.5
CC(C)Oc1cccc(CNC(=O)NC(C)(C(=O)O)c2ccco2)c1 (stereo not drawn) | 1.32 | 25.1
CC(C)c1noc(CCC(=O)NCC2CCS(=O)(=O)C2)n1 (stereo not drawn) | -3.63 | -17.1
COc1ccnc(N2CCN(C(=O)c3csc(C4CC4)n3)CC2)n1 | -0.494 | -2.7
Cc1ccc(-c2cc(CN3CCOC(Cn4cncn4)C3)on2)cc1 (stereo not drawn) | 1.83 | -14
CN(C)C(=O)N1Cc2nnn(C)c2C(COCC2CC2)C1 (stereo not drawn) | 3.51 | -35.2
CCN(CC)C(=O)CCNc1cncc(-n2nc(C)cc2C)n1 | 1.51 | -34.2

Source: ChEMBL document CHEMBL3988442, “University of Dundee, Small-Polar-MMV Screening Library” (2021)
